# Assay results: PubChem BioAssay (NCATS)
# Inconclusive results are not listed. Entries that show only a call come without a potency. Unmarked numbers belong to inactive results. Activity calls are given as the source filed them. The call rests on the fitted dose curve; in most records, active means well fitted curve in the direction sought with a large enough effect; inconclusive means small, poorly fitted or top-dose-only effect, or another doubt; inactive means no such curve, though single readings can be large; an effect the other way counts as inactive or inconclusive.
# What was measured:
# [1] = biological target: Rap guanine nucleotide exchange factor 3 (Homo sapiens) (UniProt O95398); experiment: Confirmatory qHTS for antagonist of cAMP-regulated guanine nucleotide exchange factor 3 (EPAC1) (AID 1645880); further: nearly all actives have a fitted effect of over 55% in size; further: potency means the concentration at half of the fitted maximal effect
# Sequence of Rap guanine nucleotide exchange factor 3 (Homo sapiens) (O95398 whole entry, looked up): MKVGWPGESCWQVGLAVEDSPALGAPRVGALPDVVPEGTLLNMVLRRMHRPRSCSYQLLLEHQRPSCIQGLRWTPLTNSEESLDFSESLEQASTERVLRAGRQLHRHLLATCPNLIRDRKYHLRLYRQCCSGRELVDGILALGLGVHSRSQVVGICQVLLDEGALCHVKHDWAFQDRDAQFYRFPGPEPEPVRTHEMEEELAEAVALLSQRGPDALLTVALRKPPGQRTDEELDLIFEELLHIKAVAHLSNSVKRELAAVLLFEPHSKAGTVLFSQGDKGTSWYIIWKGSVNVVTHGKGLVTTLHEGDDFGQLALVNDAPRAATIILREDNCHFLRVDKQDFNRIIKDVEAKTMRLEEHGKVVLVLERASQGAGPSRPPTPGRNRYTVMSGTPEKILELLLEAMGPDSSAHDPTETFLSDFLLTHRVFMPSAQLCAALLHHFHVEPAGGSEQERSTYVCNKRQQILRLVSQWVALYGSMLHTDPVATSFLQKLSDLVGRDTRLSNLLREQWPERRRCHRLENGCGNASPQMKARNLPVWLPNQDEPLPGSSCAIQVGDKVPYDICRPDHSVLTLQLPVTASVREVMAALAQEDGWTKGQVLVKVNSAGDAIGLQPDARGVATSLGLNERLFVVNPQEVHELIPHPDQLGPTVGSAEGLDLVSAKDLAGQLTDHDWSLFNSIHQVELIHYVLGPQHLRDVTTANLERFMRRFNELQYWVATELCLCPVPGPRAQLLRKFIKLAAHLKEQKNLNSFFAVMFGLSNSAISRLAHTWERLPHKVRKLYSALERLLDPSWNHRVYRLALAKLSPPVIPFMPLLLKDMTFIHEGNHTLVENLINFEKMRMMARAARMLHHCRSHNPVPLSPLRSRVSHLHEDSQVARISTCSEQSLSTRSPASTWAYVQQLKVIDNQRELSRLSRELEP
# How it was run: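 Released BODIPY-GDP fluoresces less than Rap1-bound BODIPY-GDP; the signal is followed at 480/540 nm at 5-min intervals over 30 min, after 5 min at room temperature. Reactions contain 100 nM EPAC1, 250 nM RAP1B-BODIPY-GDP and 50 uM GDP; results are normalized to ATA and DMSO.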
# [2] = biological target: Rap guanine nucleotide exchange factor 3 (Homo sapiens) (UniProt O95398); experiment: Confirmatory qHTS for agonist of cAMP-regulated guanine nucleotide exchange factor 3 (EPAC1) (AID 1645881);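 further: EPAC1 catalysed release of BODIPY-GDP from Rap1B seen as fluorescence loss; nearly all actives have a fitted effect of over 75% in size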
# [3] = biological target: Rap guanine nucleotide exchange factor 4 (Homo sapiens) (UniProt Q8WZA2); experiment: Confirmatory qHTS for agonist of cAMP-regulated guanine nucleotide exchange factor 4 (EPAC2) (AID 1645884);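 further: nucleotide exchange releases bodipy-GDP from Rap1 and this lowers its fluorescence; nearly all actives have a fitted effect of over 65% in size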
# Sequence of Rap guanine nucleotide exchange factor 4 (Homo sapiens) (Q8WZA2 whole entry, looked up): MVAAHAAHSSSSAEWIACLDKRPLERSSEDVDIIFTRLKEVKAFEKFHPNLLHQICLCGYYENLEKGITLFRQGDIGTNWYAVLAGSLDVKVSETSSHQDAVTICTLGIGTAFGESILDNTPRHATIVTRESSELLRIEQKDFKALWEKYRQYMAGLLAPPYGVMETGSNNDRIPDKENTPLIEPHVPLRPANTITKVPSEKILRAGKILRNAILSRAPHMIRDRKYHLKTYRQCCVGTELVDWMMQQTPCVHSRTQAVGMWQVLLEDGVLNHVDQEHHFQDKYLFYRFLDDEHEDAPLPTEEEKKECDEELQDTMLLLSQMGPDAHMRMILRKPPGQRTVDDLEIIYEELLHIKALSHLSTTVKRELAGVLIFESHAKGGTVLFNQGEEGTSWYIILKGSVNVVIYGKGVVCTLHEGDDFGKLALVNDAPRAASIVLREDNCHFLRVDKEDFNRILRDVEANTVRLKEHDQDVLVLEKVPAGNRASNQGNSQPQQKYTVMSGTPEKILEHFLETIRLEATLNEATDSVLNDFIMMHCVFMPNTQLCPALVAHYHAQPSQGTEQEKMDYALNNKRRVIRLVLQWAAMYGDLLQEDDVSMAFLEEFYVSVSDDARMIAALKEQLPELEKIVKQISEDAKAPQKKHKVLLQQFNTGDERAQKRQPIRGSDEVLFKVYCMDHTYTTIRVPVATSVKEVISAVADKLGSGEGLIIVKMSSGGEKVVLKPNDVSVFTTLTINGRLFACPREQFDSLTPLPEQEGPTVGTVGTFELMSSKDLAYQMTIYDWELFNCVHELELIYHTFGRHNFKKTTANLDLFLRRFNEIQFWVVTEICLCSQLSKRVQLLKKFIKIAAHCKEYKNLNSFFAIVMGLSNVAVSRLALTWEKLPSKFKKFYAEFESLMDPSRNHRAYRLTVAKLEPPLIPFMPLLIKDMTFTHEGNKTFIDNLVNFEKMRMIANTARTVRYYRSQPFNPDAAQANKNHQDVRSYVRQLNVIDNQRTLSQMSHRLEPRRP
# [4] = biological target: Rap guanine nucleotide exchange factor 4 (Homo sapiens) (UniProt Q8WZA2); experiment: Confirmatory qHTS for antagonist of cAMP-regulated guanine nucleotide exchange factor 4 (EPAC2) (AID 1645885); further: nearly all actives have a fitted effect of over 25% in size; further: potency means the concentration at half of the fitted maximal effect
# [5] = biological target: Rap guanine nucleotide exchange factor 3 (Homo sapiens) (UniProt O95398); experiment: Counterscreen qHTS for antagonist of cAMP-regulated guanine nucleotide exchange factor 3 (EPAC1) (AID 1645888)
# How it was run: (§1)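 Rap1B–BODIPY-GDP (250 nM) with 50 uM GDP; compounds pin-transferred to 9.74 nM–152 uM final (activator) or from 7.32 nM upwards (inhibitor). Fluorescence Ex/Em 480/540 nm read at 5 and 30 min, then after adding cAMP or buffer, at room temperature.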
# [6] = biological target: Rap guanine nucleotide exchange factor 3 (Homo sapiens) (UniProt O95398); experiment: Counterscreen qHTS for agonist of cAMP-regulated guanine nucleotide exchange factor 3 (EPAC1) (AID 1645889); further: nearly all actives have a fitted effect of over 40% in size; further: potency means the concentration at half of the fitted maximal effect
# How it was run: as §1
Structure (SMILES),Potency [1],Potency [2],Potency [3],Potency [4],Potency [5],Potency [6],activation [3],"activity change, negative = inhibition [5]",activation [6],outcome [4]
Cc1cc2ccccn2c1C(=O)c1ccc(Cl)cc1,inactive,inactive,inactive,inactive,inactive,0.141 µM (active),,,,
CC(C)Cc1csc(NC(=O)c2ccc(F)cc2)c1C(=O)O,inactive,inactive,inactive,inactive,inactive,inactive,,,,
COc1cccc(CC(=O)Nc2ccc(S(=O)(=O)Nc3nccs3)cc2)c1,inactive,inactive,,inactive,,,"-3.47% [at 17.1 µM, percent relative to cAMP agonist control]",-17.8% [at 30.8 µM],9.39% [at 30.8 µM],
CC1CC1C(=O)OCC(=O)NNC(=O)COc1ccc(Br)cc1 (configuration not stated),inactive,inactive,,inactive,,,"2.41% [at 17.1 µM, percent relative to cAMP agonist control]",26.9% [at 30.8 µM],28.1% [at 30.8 µM],
N#Cc1c(/N=C/c2ccco2)sc2c1CCC2,inactive,inactive,,inactive,,,"2.45% [at 17.1 µM, percent relative to cAMP agonist control]",0.743% [at 30.8 µM],7.28% [at 30.8 µM],
CN1C(=O)C2(C(C#N)=C(N)N(c3cc(Cl)cc(Cl)c3)C3=C2C(=O)CC(C)(C)C3)c2ccccc21 (configuration not stated),inactive,inactive,inactive,inactive,inactive,inactive,,,,
O=C(Nc1ccc(F)cc1F)C1CCN(c2ncccn2)CC1,inactive,inactive,inactive,inactive,inactive,inactive,,,,
Cc1ccc(F)c(NC(=O)/C(C#N)=C(\O)c2ccc(C(C)(C)C)cc2)c1,8.91 µM (active),inactive,,inactive,,,"-11.9% [at 17.1 µM, percent relative to cAMP agonist control]",8.44% [at 30.8 µM],14.8% [at 30.8 µM],
Cc1ccc2oc(=O)n(CCOc3ccccc3Cl)c2c1,inactive,inactive,inactive,inactive,inactive,inactive,,,,
COc1ccc(C(=O)Nc2cc(OC)c(Cl)cc2OC)cc1,inactive,inactive,,inactive,,,"4.3% [at 17.1 µM, percent relative to cAMP agonist control]",-12.1% [at 30.8 µM],10.3% [at 30.8 µM],
COC(=O)c1sccc1NS(=O)(=O)c1ccccc1[N+](=O)[O-],inactive,inactive,,inactive,,,"-1.71% [at 17.1 µM, percent relative to cAMP agonist control]",-0.412% [at 30.8 µM],33.8% [at 30.8 µM],
CCCOc1ccccc1Cn1c(=O)oc2ccccc21,inactive,inactive,inactive,9.53 µM (active),inactive,inactive,,,,
COC(=O)c1cc2sc(Cl)cc2n1Cc1c(C)cc(C)cc1C,inactive,inactive,inactive,inactive,inactive,inactive,,,,
CCN1/C(=C/c2ccc3cc(C)ccc3[n+]2CC)Sc2ccccc21,75.7 µM (active),inactive,inactive,inactive,inactive,inactive,,,,
CCCCN(C(=O)CSCC(=O)Nc1ccc(C)cc1)c1c(N)n(CCCC)c(=O)[nH]c1=O,inactive,inactive,,inactive,,,"4% [at 17.1 µM, percent relative to cAMP agonist control]",-21.2% [at 30.8 µM],6.23% [at 30.8 µM],
Cc1cc(C)c(C(=O)c2cccs2)c(C)c1,inactive,inactive,inactive,inactive,inactive,inactive,,,,
CC1(C)CC(=O)C2=C(C1)c1c(ccc3ccccc13)NC2c1cc([N+](=O)[O-])cc([N+](=O)[O-])c1O (configuration not stated),9.53 µM (active),inactive,inactive,26.9 µM (active),inactive,inactive,,,,
COc1cc(SC)ccc1C(=O)N(Cc1ccccc1)c1ccccc1,inactive,inactive,inactive,23.9 µM (active),inactive,inactive,,,,
CC1CCCCN1C(=O)COC(=O)c1cc([N+](=O)[O-])ccc1N1CCOCC1 (configuration not stated),inactive,inactive,inactive,inactive,inactive,inactive,,,,
CC(Sc1ccc(Cl)cc1)C(=O)NNC(=O)c1csc(N2CCOCC2)n1 (configuration not stated),inactive,inactive,,inactive,,,"4.3% [at 17.1 µM, percent relative to cAMP agonist control]",-11.6% [at 30.8 µM],30.8% [at 30.8 µM],
CCOc1ccc(N2C(=O)Nc3ccccc3C2(O)C(=O)NCc2ccc(C)cc2)cc1 (configuration not stated),inactive,inactive,,inactive,,,"-4.83% [at 17.1 µM, percent relative to cAMP agonist control]",-5.47% [at 30.8 µM],7.84% [at 30.8 µM],

Structure (SMILES),Potency [1],Potency [2],Potency [3],Potency [4],Potency [5],Potency [6],activation [3],"activity change, negative = inhibition [5]",activation [6],outcome [4]
C=CCn1c(C)cc(C(=O)Cn2ncc(Cl)c(Cl)c2=O)c1C,37.9 µM (active),inactive,inactive,inactive,inactive,inactive,,,,
S=C(Nc1cccc2ccccc12)NC1CCCCC1,inactive,inactive,,inactive,,,"0.103% [at 17.1 µM, percent relative to cAMP agonist control]",5.07% [at 30.8 µM],5.1% [at 30.8 µM],
CC(=O)N1c2ccc(S(=O)(=O)N(C)Cc3ccco3)cc2CC1C (configuration not stated),inactive,inactive,inactive,inactive,inactive,inactive,,,,
CN(C)C(=S)Oc1ccccc1-c1ccccc1OC(=S)N(C)C,inactive,inactive,inactive,inactive,inactive,inactive,,,,
CCOc1ccc(-n2c(SCC(=O)Nc3ccccc3OC)nc3c(oc4ccccc43)c2=O)cc1,inactive,inactive,inactive,inactive,inactive,inactive,,,,
COc1cc(OC)c(CNC2CCCCCC2)cc1Br,inactive,inactive,inactive,inactive,inactive,inactive,,,,
CCc1ccc(/C=C2\SC(=S)N(CCC(=O)Nc3cc(C)on3)C2=O)cc1,inactive,inactive,inactive,inactive,inactive,inactive,,,,
CC(=O)NC(C)c1nc2ccccc2n1Cc1ccccc1Cl (configuration not stated),inactive,inactive,inactive,inactive,inactive,inactive,,,,
Cc1ccc(S(=O)(=O)N2[C@@H](c3ccc(Cl)cc3)C(C(=O)O)=CC[C@H]2c2ccc(C(C)C)cc2)cc1,42.6 µM (active),inactive,inactive,inactive,inactive,inactive,,,,
COC(=O)c1cc2occc2n1Cc1ccc(F)cc1Cl,inactive,inactive,inactive,inactive,inactive,inactive,,,,
O=C(Nc1cc(C(=O)Nc2ccccc2C(=O)O)cc(C(=O)Nc2ccccc2C(=O)O)c1)c1ccccc1,2.24 µM (active),inactive,,inactive,,,"5.98% [at 17.1 µM, percent relative to cAMP agonist control]",11.5% [at 30.8 µM],19.7% [at 30.8 µM],
C=CCNC(=O)C1CC1(c1cccc(C)c1)c1cccc(C)c1 (configuration not stated),inactive,inactive,inactive,inactive,inactive,inactive,,,,
O=C(O)C1CSC(c2ccco2)N1 (configuration not stated),inactive,inactive,,inactive,,,"15.3% [at 17.1 µM, percent relative to cAMP agonist control]",-26.6% [at 30.8 µM],2.32% [at 30.8 µM],
CCOCCCn1c(SCC(=O)Nc2ccc(OC)cc2OC)nc2ccccc2c1=O,inactive,inactive,inactive,,inactive,inactive,,,,inactive [at 12.7 µM]
CC(=O)NC(c1ccco1)c1cc(Cl)c2cccnc2c1O (configuration not stated),inactive,inactive,inactive,inactive,inactive,inactive,,,,
COC(=O)c1cn(C(=O)c2cc(OC)c(OC)c(OC)c2)c2ccccc12,inactive,inactive,inactive,inactive,inactive,inactive,,,,
CCC(=O)N1c2nc(C(C)C)nn2C2(CCCCC2)[C@@H]2CCCC[C@@H]21,inactive,inactive,inactive,,inactive,inactive,,,,inactive [at 12.7 µM]
COc1cccc(C2c3[nH]c4ccccc4c3CCN2Cc2ncc[nH]2)c1 (configuration not stated),inactive,inactive,,inactive,,,"1.64% [at 17.1 µM, percent relative to cAMP agonist control]",-8.75% [at 30.8 µM],15.1% [at 30.8 µM],
CCn1c(CNC(=O)COC)nc2ccccc21,inactive,inactive,,inactive,,,"3.77% [at 17.1 µM, percent relative to cAMP agonist control]",-4.31% [at 30.8 µM],4.54% [at 30.8 µM],
CCc1cccc(C)c1NC(=O)c1cc2ccccc2o1,inactive,inactive,inactive,inactive,inactive,inactive,,,,
Cc1ccc(N(Cc2cccs2)C(=O)c2ccccc2[N+](=O)[O-])cc1,inactive,inactive,inactive,inactive,inactive,inactive,,,,
